High-throughput results from PubChem BioAssay.
FLuc modulator: inhibits or activates purified firefly luciferase, miR-21 counter-screen; P08659; purified FLuc, Km substrates, luminescence inhibition; 360,000 tested, 6.9% active; Potency, µM (top dose mostly 57.5 µM), without a hit: at the highest dose activity change, negative = inhibition, usual class: inhibitors;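 further: plate controls were vehicle for no effect and reference inhibitor for full effect; nearly all actives have a fitted effect of over 55% in size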
Target sequence (P08659 whole entry, looked up): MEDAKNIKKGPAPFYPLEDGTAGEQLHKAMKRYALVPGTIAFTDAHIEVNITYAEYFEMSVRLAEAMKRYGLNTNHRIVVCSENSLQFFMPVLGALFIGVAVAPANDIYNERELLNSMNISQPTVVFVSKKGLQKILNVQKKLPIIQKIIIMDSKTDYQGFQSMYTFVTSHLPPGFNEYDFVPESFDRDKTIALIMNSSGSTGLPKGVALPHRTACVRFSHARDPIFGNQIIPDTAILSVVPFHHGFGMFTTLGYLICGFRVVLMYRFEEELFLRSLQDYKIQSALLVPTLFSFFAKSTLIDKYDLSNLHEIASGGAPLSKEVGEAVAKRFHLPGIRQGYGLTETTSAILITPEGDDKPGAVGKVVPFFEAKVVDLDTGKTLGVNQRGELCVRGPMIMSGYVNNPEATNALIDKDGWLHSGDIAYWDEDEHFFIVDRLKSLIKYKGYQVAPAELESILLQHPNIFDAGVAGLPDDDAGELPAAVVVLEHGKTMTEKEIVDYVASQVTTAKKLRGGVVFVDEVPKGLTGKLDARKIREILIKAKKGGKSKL
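Purified P. pyralis luciferase, 10 nM final, with Km-level 10 uM D-luciferin and 10 uM ATP in 50 mM Tris acetate pH 7.5, 10 mM Mg acetate, 0.01% Tween-20, 0.05% BSA; 6-point qHTS titration about 60 µM downward; luminescence read.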
ELG1 genotox: inducers of genotoxicity in HEK293T ELG1-luciferase cells. HEK293T ELG1-luciferase reporter, luminescence, 16 h. Potency, µM (doses to about 46 µM), for inactives: at the highest dose activity change, positive = activation, usual class: activators. 330,000 tested, 1.3% active. AID 504466; further: % of control where 0% means no effect; nearly all actives have a fitted effect of over 60% in size
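Luminescence read-out: rising ELG1-luciferase signal, reflecting elevated ELG1 protein under genetic stress, flags genotoxic compounds. Cells were treated for 16 hr at 37 °C before ONE-Glo detection.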
SMN2 splice enh: SMN2 splice variant enhancement; HEK293 SMN2-luciferase splicing reporter, luminescence, 30-36 h; Potency, µM (top dose mostly 46.1 µM), inactives show at the highest dose activity change, positive = activation, actives largely listed as activators; 210,000 tested, 2.8% active; AID 1458; further: % of control where 0% means no effect; nearly all actives have a fitted effect of over 55% in size
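HEK293 cells carry an SMN2 […]–luciferase reporter in which exon 7 inclusion puts luciferase in frame. Cells were plated 10-12 h before compound addition, then incubated 30-36 h at 37C. ONE-Glo luminescence was read; sodium butyrate at 4.5 mM final served as control.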
Luc counter: counter-screen: inhibitors of Kinase-Glo firefly luciferase; AID 1379; Potency, µM (doses to about 38.3 µM), without a hit: top-dose activity change, negative = inhibition, usual class: inhibitors; 200,000 tested, 0.28% active; Kinase-Glo luciferase, ATP luminescence, 8 min; further: on the % scale 0 is the no-effect control and ±100 the full control effect; nearly all actives have a fitted effect of over 60% in size
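Luminescence was the read-out, taken after 8-minute incubation at ambient temperature. Luciferase turned over luciferin with 10 uM ATP in imidazole pH 7.2 buffer containing KCl, MgCl2, Tween 20 and BSA.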
NPC1 prom act: activates the NPC1 promoter; Huh7 NPC1 promoter luciferase reporter, 24 h; Potency, µM (top dose mostly 9.22 µM), without a hit: at the highest dose activation, usual class: activators; 320,000 tested, 2.4% active; further: % of control where 0% means no effect; nearly all actives have a fitted effect of over 60% in size
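Cells: Huh7 expressing luciferase under the NPC1 promoter, 1500/well. Seeded 2 h, compound added, incubated 24 h at 37 °C. Luciferase reagent, 10 min ambient, then luminescence.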
Rab9 promoter act: Rab9 promoter activation | Huh7 Rab9 promoter-luciferase reporter, luminescence, 24 h | Potency, µM (doses to about 9.22 µM), for the others: top-dose activation, negative = inhibition, usual class: activators | 320,000 tested, 2.8% active | AID 485297; further: % of control where 0% means no effect; nearly all actives have a fitted effect of over 60% in size
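Steps: seed 1500 Huh7 Rab9-luc cells per well, rest 2 h at 37 °C; add compound in DMSO; incubate 24 h; add luciferase reagent, 10 min ambient; read luminescence.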
* = called active by the depositor; ? = inconclusive; / = not tested or not shown; [ ] = remark or other dose. Rows were chosen to be rich in hits. Some 7.5% of all compounds tested hit in one or more screens of this group. The call rests on the fitted dose curve; in most records, active means well fitted curve in the direction sought with a large enough effect; inconclusive means small, poorly fitted or top-dose-only effect, or another doubt; inactive means no such curve, though single readings can be large; an effect the other way counts as inactive or inconclusive. Potency means the concentration at half of the fitted maximal effect.

SMILES	FLuc modulator	ELG1 genotox	SMN2 splice enh	Luc counter	NPC1 prom act	Rab9 promoter act
O=C(O)c1ccccc1-c1ccccc1C(=O)Nc1ccc(-c2nc3cc(Cl)ccc3o2)cc1	15µM*	17%	/	/	1%	14%
O=C1CC(C(=O)N2CCc3ccccc32)CN1c1ccccc1 (stereo not drawn)	0%	-1%	/	/	-1%	-5%
Cc1c(N)cccc1-c1nc2ccccc2[nH]1	24µM*	18%	10µM*	-9%	25%	30%
CCc1ccc(Nc2nnc(SCC(=O)NC(=O)c3cccn3C)s2)cc1	?	?	11%	-2%	1%	-6%
O=C(O)CC1S/C(=N/N=C/C=C/c2ccccc2[N+](=O)[O-])NC1=O (stereo not drawn)	0%	-1%	14%	-3%	2%	0%
CC(C)C[C@H](NC(=O)OC(C)(C)C)C(=O)N[C@@H](CO)[C@H](O)[C@@H]1C[C@@H]1C(=O)NC1CCCCC1	0%	-2%	/	/	-5%	3%
O=C(CCC(=O)N1Cc2ccccc2Oc2ncccc21)NCc1ccccc1Cl	-20%	/	/	/	/	/
CS(=O)(=O)Nc1cccc(C2=NN(C(=O)c3ccco3)C(c3ccco3)C2)c1 (stereo not drawn)	17µM*	-5%	/	/	-15%	-2%
O=C(CSc1nnc(SCc2ccc(Cl)cc2)s1)N/N=C/c1c(Cl)cccc1Cl	-9%	6%	-7%	-1%	13%	5%
O=C(c1ccc(COc2ccc(Cl)cc2Cl)o1)N1CCCC1	?	17%	/	/	1%	9%
CCOc1cc2sc(N3CCC(C(=O)Nc4ccccc4Cl)CC3)nc2cc1Br	0%	/	?	/	/	/
CCOc1ccc(Cl)cc1C1=CC(=O)C[C@H](c2ccc(OC)cc2)C1	0%	-1%	/	/	-24%	0%
CN(C)c1ccc(NS(=O)(=O)c2cc(Cl)ccc2Cl)cc1	19µM*	5%	-8%	4%	-2%	0%
Oc1oc(-c2ccccc2)nc1C=Nc1ccccc1	11µM*	16%	26%	-3%	21%	21%
CCc1ccc(C(=O)N/N=C/c2cccc3ccccc23)nc1	5.4µM*	?	?	-2%	25%	30%
Cn1c(SCc2ccc(C(=O)Nc3nccs3)cc2)nnc1-c1ccccc1	15µM*	-2%	-1%	-4%	18%	10%
CCn1cnc2cc(NC(=O)c3ccco3)ccc21	11µM*	18µM*	5µM*	-16%	2.8µM*	1.6µM*
CC1=Nc2ccc(C)cc2/C1=C/c1c(N)n2c(S(=O)(=O)C(C)C)nsc2nc1=O	?	-3%	20%	0%	1%	3%
Cc1ccc(C2CN=NC23CCc2ccccc2C3=O)cc1 (stereo not drawn)	12µM*	?	-1%	0%	8%	1%
Cc1ccc(SCC(=O)OCC(=O)N(CCC#N)c2ccccc2)cc1	0%	0%	/	/	0%	-2%
C=CCN(CC=C)S(=O)(=O)c1ccc2nc(NC(=O)C(C)C)sc2c1	6%	4%	-23%	3%	-26%	-22%
COc1ccc(C(=O)Nc2nc(CC(=O)NCCc3ccccc3)cs2)cc1	4.8µM*	-8%	/	/	24%	30%
CCOC(=O)/C(C#N)=C/c1ccc(SC)cc1	13µM*	4%	-24%	-2%	9%	-3%
CC(C(=O)Nc1ccc(N2CCOCC2)cc1)N1C(=O)NC(C)(C)C1=O (stereo not drawn)	6%	2%	/	/	1%	-10%
CSc1ccccc1OCc1cc(C(=O)NCc2cccc(C)n2)no1	12µM*	?	/	/	2.8µM*	4µM*
SMILES	FLuc modulator	ELG1 genotox	SMN2 splice enh	Luc counter	NPC1 prom act	Rab9 promoter act
O=C(Nc1ccc([N+](=O)[O-])cc1)c1ccccc1F	?	22%	16µM*	2%	?	2.8µM*
CN(CC(=O)Nc1ccc(F)cc1)C(=O)CN1C(=O)c2ccccc2C1=O	1%	2%	/	/	1%	0%
COc1cccc(C(=O)Nc2nnc(-c3ccccc3)s2)c1	4.8µM*	?	/	/	1.4µM*	1.6µM*
O=S(=O)(c1ccc(NC(=S)N/N=C/c2ccc(O)c(O)c2)cc1)N1CCOCC1	17µM*	3%	/	/	-2%	-5%
Cc1ccc(C)c(C(=O)COC(=O)c2cccc(N3C(=O)c4c(C)nc5ccccc5c4C3=O)c2)c1	1.5µM*	14%	-10%	-4%	?	?
CC(=O)c1cccc(NC(=O)CSc2nnc3ccc(-c4ccc(Cl)cc4)nn23)c1	-1%	/	/	/	/	/
COc1ccc(/C(C)=N/Nc2nncc3ccccc23)cc1	1.3µM*	?	/	/	1.6µM*	0.71µM*
C/C(=N\OC(=O)c1ccc(F)cc1)c1ccc(F)c(F)c1	1.7µM*	0%	/	/	0%	?
CC1CN(C(=O)CSc2nnc(-c3cccs3)n2N)CC(C)O1 (stereo not drawn)	-2%	2%	/	/	1%	-4%
CC1CC(C)CN(C(=O)C(Cc2ccccc2)NC(=O)c2ccccc2)C1 (stereo not drawn)	-7%	-17%	/	/	3%	-1%
CN(CC(=O)Nc1cccc(F)c1)C(=O)CCCNC(=O)c1ccc(Cl)cc1	12µM*	13%	/	/	?	?
O=C(NCCc1ccccc1Cl)c1cc2ccccn2n1	12µM*	/	/	/	/	/
O=C(O)c1cc2c(s1)-c1ccccc1CC2	-16%	2%	-13%[1.84 µM]	1%	2%	8%
CCOC(=O)c1sc(NC(=O)c2c(C)nn(Cc3ccccc3)c2C)cc1C	21µM*	-25%	-12%	-1%	1%	-8%
O=C(CSc1nc(=O)n2ccccc2n1)OCc1ccccc1	2%	-7%	/	/	5%	-1%
COc1ccc2c(c1)CC/C(=C\C=C\c1ccccc1)C2=O	2.7µM*	9%	?	1%	18%	8%
